{"source": "PubChem BioAssay AID720700", "about": "(The Scripps Research Institute Molecular Screening Center, 2013)", "note": "About 3,100 (0.84%) of roughly 370,000 compounds were called active. The sample holds actives, similar compounds and a random draw of the others, so the mix is not that of the screen. Values without a mark were called inactive. Cut-off read from the data, not from the text of the source: active = inhibition above about 9.5%; inactive = the rest."}
{"target": "1-phosphatidylinositol 4,5-bisphosphate phosphodiesterase gamma-1 (Homo sapiens) (UniProt P19174)", "sequence (P19174 whole entry, looked up)": "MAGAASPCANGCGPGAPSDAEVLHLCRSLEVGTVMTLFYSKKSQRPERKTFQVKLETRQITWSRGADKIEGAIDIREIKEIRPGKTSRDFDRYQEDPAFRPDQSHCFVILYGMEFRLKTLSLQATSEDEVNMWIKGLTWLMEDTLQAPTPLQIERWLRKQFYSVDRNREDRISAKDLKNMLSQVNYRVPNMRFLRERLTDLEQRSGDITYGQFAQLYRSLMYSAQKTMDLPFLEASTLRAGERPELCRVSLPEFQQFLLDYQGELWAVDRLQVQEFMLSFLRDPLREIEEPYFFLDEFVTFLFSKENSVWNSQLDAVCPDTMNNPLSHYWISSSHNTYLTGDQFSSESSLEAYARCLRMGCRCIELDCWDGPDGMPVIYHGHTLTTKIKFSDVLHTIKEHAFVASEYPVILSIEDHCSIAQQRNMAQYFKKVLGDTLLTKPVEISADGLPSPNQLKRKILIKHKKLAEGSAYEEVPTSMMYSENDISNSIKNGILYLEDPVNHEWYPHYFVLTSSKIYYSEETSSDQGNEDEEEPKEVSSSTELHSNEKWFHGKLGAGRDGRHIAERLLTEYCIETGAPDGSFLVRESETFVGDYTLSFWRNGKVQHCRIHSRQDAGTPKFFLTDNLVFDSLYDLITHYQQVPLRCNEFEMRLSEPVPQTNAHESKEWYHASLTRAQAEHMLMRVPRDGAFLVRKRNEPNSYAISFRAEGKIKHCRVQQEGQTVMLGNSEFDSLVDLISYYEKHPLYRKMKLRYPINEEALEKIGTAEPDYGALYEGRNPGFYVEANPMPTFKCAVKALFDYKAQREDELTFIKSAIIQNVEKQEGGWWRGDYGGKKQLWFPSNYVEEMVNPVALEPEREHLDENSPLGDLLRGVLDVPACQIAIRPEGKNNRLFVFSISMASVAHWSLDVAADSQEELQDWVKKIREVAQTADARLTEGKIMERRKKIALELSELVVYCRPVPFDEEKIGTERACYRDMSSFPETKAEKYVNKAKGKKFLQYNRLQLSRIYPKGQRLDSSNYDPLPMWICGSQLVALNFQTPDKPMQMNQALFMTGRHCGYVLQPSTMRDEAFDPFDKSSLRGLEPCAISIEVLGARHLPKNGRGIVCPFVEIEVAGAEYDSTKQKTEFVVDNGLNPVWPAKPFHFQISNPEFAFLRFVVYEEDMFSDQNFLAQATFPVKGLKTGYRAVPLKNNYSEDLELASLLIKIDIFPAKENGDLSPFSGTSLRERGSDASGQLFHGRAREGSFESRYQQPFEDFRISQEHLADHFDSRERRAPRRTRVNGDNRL", "experiment": "PLC-gamma1 enzyme inhibitors, primary screen, biochemical, fluorescence, purified enzyme (AID 720700)", "settings": "purified PLC-gamma1, fluorogenic substrate, at 12.2 µM, hits give high values"}
{"molecule": "Cc1ccc(-c2c(C)n([O-])c3c([n+]2=O)CCC3)cc1", "inhibition": "1.87%"}
{"molecule": "COc1cc(OC)nc(S(C)(=O)=O)n1", "inhibition": "16.5% (active)"}
{"molecule": "CCCC[C@H]1C2CC(OC(=O)NCc3ccccc3)C(C2)[C@H]2CCCCN21", "note": "(stereo not given in full)", "inhibition": "-1.64%"}
{"molecule": "CC(C)CCSc1ncnc2c1oc1nc3c(cc12)COC(C)(C)C3", "inhibition": "10.6% (active)"}
{"molecule": "CCOC(=O)[C@]12CCCC3=C1N(CCC3)C(=O)[C@@H](CC(=O)NCc1cccs1)C2", "inhibition": "-0.59%"}
{"molecule": "Cc1ccc(S(=O)(=O)Cn2nnnc2CN2CCN(Cc3ccc4c(c3)OCO4)CC2)cc1", "inhibition": "10.9% (active)"}
{"molecule": "COc1ccc(CN2C/C(=C/c3ccccc3)N3C(=O)C[C@@H](c4ccccc4)N=C23)c(OC)c1", "inhibition": "-7.12%"}
{"molecule": "O=C1c2ccccc2S(=O)(=O)N1Cc1c(F)cccc1Cl", "inhibition": "-1.51%"}
{"molecule": "CC(C)C(C#CC1CC1)N(Cc1ccc2c(c1)OCO2)C(N)=NC(=O)/C=C/c1cccc(C(F)(F)F)c1", "note": "(stereo not given)", "inhibition": "0.02%"}
{"molecule": "Cc1ccc(Cn2cc(CN3[C@@H](C)COc4cc(Br)ccc4S3(=O)=O)nn2)cc1", "inhibition": "0.13%"}
{"molecule": "COc1cc(NC(=O)C2CCCN(S(=O)(=O)c3ccc(C(C)(C)C)cc3)C2)cc(OC)c1", "note": "(stereo not given)", "inhibition": "0.39%"}
{"molecule": "C=CCOC/C=C/C#CCN(CC=C)Cc1ccc(OC)cc1OC", "inhibition": "2.05%"}
{"molecule": "O=C(CSc1nc2ccccc2n1Cc1ccccc1)NNC(=S)Nc1ccccc1", "inhibition": "3.11%"}
{"molecule": "Nc1nnc(SCC(=O)OCc2ccc(Cl)c(Cl)c2)s1", "inhibition": "10.9% (active)"}
{"molecule": "CN(C)[C@H]1CCN(c2cccc3c2S(=O)(=O)N2CC[C@H](C2)O3)C1", "inhibition": "1.23%"}
{"molecule": "COC(=O)[C@]12C[C@H](CC(=O)NCc3cccc4ccccc34)C(=O)N(CCc3ccc(OC)c(OC)c3)C1=C[C@H](C1CCCC1)O[C@@H]2C", "inhibition": "4.89%"}
{"molecule": "CCN(CC)CCCNC(=O)c1ccc2c(=O)n(Cc3ccc4c(c3)OCO4)c(=S)[nH]c2c1", "inhibition": "-2.49%"}
{"molecule": "Nc1nc(NCC(=O)O)nc(N2CCCCCC2)c1[N+](=O)[O-]", "inhibition": "9.71% (active)"}
{"molecule": "COc1ccc(NS(=O)(=O)c2ccc(C)c(C(=O)NCC(c3cccs3)N3CCOCC3)c2)cc1", "note": "(stereo not given)", "inhibition": "-3.99%"}
{"molecule": "CCCCn1c(CN2CCN(CCO)CC2)nc2ccccc21", "inhibition": "0.96%"}
{"molecule": "Cc1ccc(C2=CCN(C)C(=O)N2c2ccc(Cl)cc2)cc1", "inhibition": "-0.42%"}
{"molecule": "O=C(CN1CCN(S(=O)(=O)c2ccc(F)cc2)CC1)NC1CC1", "inhibition": "-1.88%"}
{"molecule": "C=CCNc1nc(N)c([N+](=O)[O-])c(NC2CCCCC2)n1", "inhibition": "4.77%"}
{"molecule": "CN1C(=O)c2cc(NS(C)(=O)=O)ccc2OC[C@@H]2O[C@@H](CC(=O)NCc3ccc(-c4ccccc4)cc3)CC[C@H]21", "inhibition": "-2.2%"}
{"molecule": "COc1ccc(C2Nc3ccccc3C(=O)N2Cc2cccs2)cc1COc1c(C)cccc1C", "note": "(stereo not given)", "inhibition": "-106%"}
{"molecule": "C=CCN1C(=O)[C@@H](CC(=O)NCC2CCCCC2)[C@]2(C(=O)OC)CCCCC=C12", "inhibition": "-0.08%"}
{"molecule": "COc1ccc(Cn2ccc3ccc(-c4ccc5ccn(Cc6ccccc6C)c5c4)cc32)cc1", "inhibition": "-65%"}
{"molecule": "O=C(OCC#CCSc1nnc(-c2ccco2)o1)c1ccc(F)cc1", "inhibition": "-0.72%"}
{"molecule": "CCc1ccccc1N(CC(=O)NCCSCc1ccco1)S(C)(=O)=O", "inhibition": "-1.22%"}
{"molecule": "C=CCN1C(=O)[C@H](CC(=O)N2CCN(C(=O)OCC)CC2)[C@@]2(C(=O)OCC)CCCC=C12", "inhibition": "0.46%"}
{"molecule": "O=C(C[C@H]1C(=O)N(c2ccc(F)c(F)c2)C[C@@H]1Cc1ccccc1)Nc1ccccc1", "inhibition": "17.8% (active)"}
{"molecule": "O=c1c2ccccc2c(-c2ccccc2)nn1Cc1ccccc1", "inhibition": "12.3% (active)"}
{"molecule": "O=C1CCC2(CCC(c3ccc(Cl)cc3)CC2)N1CCO", "note": "(stereo not given)", "inhibition": "1.68%"}
{"molecule": "COc1ccc(NC(=O)CC2C(=O)NC3CCCCC3N2C(=O)c2ccc(F)cc2)cc1", "note": "(stereo not given)", "inhibition": "0.91%"}
{"molecule": "COC(=O)c1cc(S(=O)(=O)N2CCN(c3ccccc3C)CC2)cn1C", "inhibition": "-2.77%"}
{"molecule": "O=C(CSc1nnc(-c2ccccn2)n1-c1ccc(Cl)cc1)Nc1ccccc1-c1ccccc1", "inhibition": "0.96%"}
{"molecule": "CS(=O)(=O)Nc1cccc(C2=NN(C(=O)c3cccc(F)c3)C(c3cccs3)C2)c1", "note": "(stereo not given)", "inhibition": "-0.97%"}
{"molecule": "C[C@@H]1CN([C@@H](C)CO)C(=O)c2cccc(NC(=O)Nc3cccc4ccccc34)c2O[C@H]1CN(C)S(=O)(=O)c1ccccc1F", "inhibition": "-11.6%"}
{"molecule": "O=C(NCc1cccs1)C1CCCN(S(=O)(=O)c2ccc([N+](=O)[O-])cc2)C1", "note": "(stereo not given)", "inhibition": "3.77%"}
{"molecule": "COc1ccc(CSc2nnc(-c3cccc(C)c3)n2C)cc1", "inhibition": "1%"}
{"molecule": "O=C(c1ccncc1)N1CC[C@H]2[C@H](CCCN2Cc2ccc(F)cc2)C1", "inhibition": "2.52%"}
{"molecule": "Cc1cc(C)nc(NC(=S)N2CCN(c3ccc(C(F)(F)F)cn3)CC2)c1", "inhibition": "0.58%"}
{"molecule": "CC(=O)N1CCCN(C2=Nc3ccccc3Sc3ccccc32)CC1", "inhibition": "0.02%"}
{"molecule": "CN(C(=O)c1cccc(NC(=O)Cc2cccc(NC(=O)C3CCCN(C(=O)C4CC4)C3)c2)c1)C1CCC1", "note": "(stereo not given)", "inhibition": "0.32%"}
{"molecule": "CN(C(=O)c1cccc(NC(=O)Cc2ccc(NC(=O)C3CCN(C(=O)C4CCCCC4)CC3)cc2)c1)C1CCC1", "inhibition": "1.78%"}
{"molecule": "Cc1ccc(NS(=O)(=O)c2ccc(N/N=C/c3ccccc3OCC(=O)O)c([N+](=O)[O-])c2)c(C)c1", "inhibition": "10.8% (active)"}
{"molecule": "COCCCNC(=O)C[C@H]1C[C@@]2(C(=O)OC)C(=C[C@H](C(C)(C)C)O[C@@H]2C)N(Cc2ccc(Cl)cc2Cl)C1=O", "inhibition": "1.11%"}
{"molecule": "CC(=O)c1ccc(N2CCN(CC(=O)Nc3ccccc3N3CCOCC3)CC2)cc1", "inhibition": "-2.41%"}
{"molecule": "COc1ccnc(C(=O)N2CCC(Oc3cccnc3)CC2)c1", "inhibition": "0.2%"}
{"molecule": "COCCCn1c(SCC(=O)Nc2ccccc2)nnc1-c1ccncc1", "inhibition": "-0.81%"}
{"molecule": "C=CCNC(=O)C12CC3CC(C1)CC(C(=O)NCC=C)(C3)C2", "inhibition": "-0.37%"}
{"molecule": "COc1ccc(N2CCN(CCNS(=O)(=O)c3ccc([N+](=O)[O-])cc3)CC2)cc1", "inhibition": "-0.14%"}
{"molecule": "CSc1ccc(C#N)cc1NC(=O)c1ccc(Cl)cc1", "inhibition": "-1.63%"}
{"molecule": "O=C(CN1CCN(C2CCCCC2)CC1)Nc1ccccc1N1CCCCC1", "inhibition": "10.2% (active)"}
{"molecule": "Cc1ccc(C(c2nnnn2CS(=O)(=O)c2ccc(C)cc2)N2CCC(C)CC2)cc1", "note": "(stereo not given)", "inhibition": "0.22%"}
{"molecule": "O=C(NC1CCCCN(Cc2ccc(Cl)cc2)C1=O)c1ccc(Br)cc1", "note": "(stereo not given)", "inhibition": "3.44%"}
{"molecule": "C=C(C)C#CC(Cc1ccccc1)N(CC1CC1)/C(N)=N/C(=O)OCc1ccccc1", "note": "(stereo not given)", "inhibition": "-163%"}
{"molecule": "O=C(Nc1cccc([N+](=O)[O-])c1)Nn1cnnc1", "inhibition": "10.4% (active)"}
{"molecule": "CC(CCN1CCC(C(O)(c2ccccc2)c2ccccc2)CC1)Oc1ccc([N+](=O)[O-])cc1Cl", "note": "(stereo not given)", "inhibition": "6.49%"}
{"molecule": "COc1ccc(NC(=O)c2ccccc2CC[N+](=O)[O-])cc1", "inhibition": "0.81%"}
{"molecule": "CCOc1ccc(S(=O)(=O)NCCC(=O)NCC2CCCO2)cc1", "note": "(stereo not given)", "inhibition": "2.41%"}
{"molecule": "CCOc1ccc(CCNC(=O)COC(=O)c2c(OC)cccc2OC)cc1OCC", "inhibition": "6.67%"}
{"molecule": "COc1cccc(CNC(=O)CNS(=O)(=O)c2ccc3nc(C)sc3c2)c1OC", "inhibition": "2.68%"}
{"molecule": "O=[N+]([O-])c1cc(C(F)(F)F)ccc1NN=C1CCCC1", "inhibition": "11.1% (active)"}
{"molecule": "COC(=O)C1CN(CCc2ccccc2)CCS(=O)(=O)N1Cc1ccc(F)cc1", "note": "(stereo not given)", "inhibition": "0.52%"}
{"molecule": "O=S(=O)(NCCCN1CCOCC1)c1ccc(F)c(Cl)c1", "inhibition": "-0.87%"}
{"molecule": "C[C@H]1CCC/C=C/C(=O)c2c(O)cc(O)cc2CC(=O)O1", "inhibition": "-3.4%"}
{"molecule": "COC(=O)[C@@]12CCCCC=C1N(CCc1ccc(Cl)cc1)C(=O)[C@H]2CC(=O)NCc1ccc(OC)c(OC)c1", "inhibition": "2.08%"}
{"molecule": "CCOc1ccccc1NC(=O)C12CC3CC(C1)CC(c1ccc(C)cc1)(C3)C2", "inhibition": "0.03%"}
{"molecule": "CCOc1ccccc1C1CC(c2cccc(NS(C)(=O)=O)c2)=NN1C(=O)c1ccccc1", "note": "(stereo not given)", "inhibition": "9.81% (active)"}
{"molecule": "COc1ccc(NC(=O)c2ccc(OC)cc2)cc1", "inhibition": "11% (active)"}
{"molecule": "CCCCn1c(SCC(=O)N2CCC(C(=O)OCC)CC2)nc2cc(S(N)(=O)=O)ccc21", "inhibition": "0.98%"}
{"molecule": "C=CCOc1ccc(Cl)cc1CNCCCN1CCOCC1", "inhibition": "10.7% (active)"}
{"molecule": "Cc1nc2ccc(NC(=O)c3cccc(S(=O)(=O)N4CCOCC4)c3)cc2s1", "inhibition": "14% (active)"}
{"molecule": "O=C(CCCCCN1C(=O)C2C3C=CC(C3)C2C1=O)Nc1ccccn1", "note": "(stereo not given)", "inhibition": "1.47%"}
{"molecule": "N#Cc1ccc(OC[C@@H](O)CN2CCC(C(O)(c3ccccc3)c3ccccc3)CC2)c(F)c1", "inhibition": "0.67%"}
{"molecule": "O=C1Nc2ccccc2OC1CC(=O)N1CCCCCCC1", "note": "(stereo not given)", "inhibition": "-0.62%"}
{"molecule": "C=C1C(C(C)C)N(C)C2=NC(c3ccccc3)CC(=O)N12", "note": "(stereo not given)", "inhibition": "-2.56%"}
{"molecule": "CC1=NCCN1S(=O)(=O)c1cccc([N+](=O)[O-])c1", "inhibition": "-1.13%"}
{"molecule": "CCn1c(SCC(=O)N2CCCC2=O)nc2ccccc21", "inhibition": "3.16%"}
{"molecule": "CS(=O)(=O)N(Cc1ccc(Cl)cc1)c1ccc(C(=O)NCCSCc2ccco2)cc1", "inhibition": "9.72% (active)"}
{"molecule": "COC(=O)C[C@@H]1CC[C@@H]2[C@@H](COc3ccc(NC(=O)Nc4ccc(F)c(F)c4)cc3C(=O)N2C)O1", "inhibition": "1.9%"}
{"molecule": "CCOC(=O)C1CCN(C(=O)c2cccc(S(=O)(=O)N(CC)c3ccccc3)c2)CC1", "inhibition": "1.63%"}
{"molecule": "Cc1cc(C(=O)NN=C/C=C/c2ccco2)n[nH]1", "inhibition": "-16.7%"}
{"molecule": "CC(C)(C)OC(=O)NCc1cc(F)ccc1/C=C/S(=O)(=O)NCCc1ccccc1", "inhibition": "2.46%"}
